Reference: the supplement of paper PMC7057948, “A genome-wide approach for identification and characterisation of metabolite-inducible systems” (Nature Communications, 2020)

The compounds below were run on HpdA/P_H16_RS24175 L-tyrosine biosensor (pEH158) (assay: relative induction of RFP reporter vs primary effector (background-corrected); higher = stronger activation of the biosensor). Conditions: inducer concentration 5 mM; 6 h; Cupriavidus necator H16; minimal medium + 0.4% gluconate.
Experimental: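 C. necator H16 strains, each carrying one of 21 transcription factor/inducible promoter–mRFP biosensor plasmids, were grown in minimal medium in 96-well plates (robotic platform). Each was exposed to 46 structurally or metabolically related compounds at 5 mM at 30 °C. OD-normalised RFP fluorescence was read 6 h later and expressed as relative induction (%) = 100 × (FL compound − FL uninduced)/(FL primary inducer − FL uninduced); mean of n=4.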
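Further: RFP excited at 585 nm with emission read at 620 nm, culture medium blanks subtracted from fluorescence and absorbance prior to normalisation.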

Compared with N[C@@H](Cc1c[nH]c2ccccc12)C(=O)O [L-tryptophan], O=C(O)c1cc(=O)c2ccccc2[nH]1 [kynurenate] is lower in “relative induction of RFP reporter” value: 0.00902% for the first, -0.151% for the second.

Compared with O=C(O)CC(=O)C(=O)O [oxaloacetate], O=C(O)C[C@H](O)C(=O)O [L-malate] is higher in “relative induction of RFP reporter” value: -0.115% for the first, -0.0258% for the second.

First: NCCc1ccc(O)c(O)c1 [dopamine]
Second: Oc1ccccc1O [catechol]
The “relative induction of RFP reporter” value of the first is lower: -0.023% for the first, 0.0942% for the second.

Going from CC(N)CC(=O)O (stereo not given) [3-aminobutanoate] to C[C@H](N)C(=O)O [L-alanine], the “relative induction of RFP reporter” value falls from -0.135% to -0.194%.

Going from O=C(O)C(O)c1ccccc1 (stereo not given) [mandelic acid] to O=C(O)CNC(=O)c1ccccc1 [N-benzoylglycine], the “relative induction of RFP reporter” value falls from 0.0552% to -0.186%.

Going from O=S(=O)(O)CCO [isethionate] to NCCS(=O)(=O)O [taurine], the “relative induction of RFP reporter” value falls from -0.112% to -0.19%.

First: Oc1ccccc1 [phenol]
Second: Oc1cccc(O)c1 [resorcinol]
The “relative induction of RFP reporter” value of the first is lower: -0.0814% for the first, -0.0108% for the second.

First: Cn1cnc2c1c(=O)[nH]c(=O)n2C [theobromine]
Second: Cn1c(=O)c2c(ncn2C)n(C)c1=O [caffeine]
The “relative induction of RFP reporter” value of the first is lower: 0.0337% for the first, 0.103% for the second.

Going from O=C(O)CC(CC(=O)O)C(=O)O [tricarballylate] to N[C@@H](CC(=O)O)C(=O)O [L-aspartate], the “relative induction of RFP reporter” value rises from -0.173% to -0.107%.

Compared with O=CC(=O)O [glyoxylate], O=C(O)/C=C/C(=O)O [fumarate] is lower in “relative induction of RFP reporter” value: -0.0503% for the first, -0.0945% for the second.

Going from CCC(=O)O [propanoate] to NCC(=O)O [glycine], the “relative induction of RFP reporter” value rises from -0.0944% to -0.0404%.

Going from O=C(O)c1ccc(O)cc1 [4-hydroxybenzoate] to Oc1ccc(O)cc1 [hydroquinone], the “relative induction of RFP reporter” value rises from -0.0931% to 0.0801%.

Compared with C[C@@H](O)C(=O)O [D-lactate], C[C@H](O)C(=O)O [L-lactate] is higher in “relative induction of RFP reporter” value: -0.202% for the first, -0.188% for the second.

Going from NCC(N)C(=O)O (stereo not given) [2,3-diaminopropanoate] to NCC(O)C(=O)O (stereo not given) [3-amino-2-hydroxypropanoate], the “relative induction of RFP reporter” value falls from 0.123% to -0.0973%.

Going from O=C(O)C1=CCCCC1 [cyclohexene-1-carboxylate] to O=C(O)C1CCCC1 [cyclopentane-1-carboxylate], the “relative induction of RFP reporter” value rises from 0.0248% to 0.108%.

Compared with O=C(O)c1c(O)cccc1O [2,6-dihydroxybenzoate], O=C(O)c1cccnc1 [nicotinate] is lower in “relative induction of RFP reporter” value: 0.0687% for the first, -0.141% for the second.

Going from OC[C@@H](O)[C@@H](O)[C@H](O)[C@H](O)CO [D-mannitol] to O=C(O)[C@@H](O)[C@@H](O)[C@H](O)[C@@H](O)C(=O)O [glucarate], the “relative induction of RFP reporter” value rises from -0.117% to -0.0077%.

First: O=C(O)C1=C[C@@H](O)[C@@H](O)[C@H](O)C1 [shikimate]
Second: O=C(O)C(O)C(=O)O [tartronic acid]
The “relative induction of RFP reporter” value of the first is higher: 0.167% for the first, -0.0907% for the second.

Going from CC(=O)CCC(=O)O [levulinic acid] to O=C(O)CCC(=O)O [succinate], the “relative induction of RFP reporter” value rises from -0.244% to -0.126%.

Going from O=c1cc[nH]c(=O)[nH]1 [uracil] to O=C(O)/C=C\C=C/C(=O)O [cis,cis-muconate], the “relative induction of RFP reporter” value rises from -0.0253% to 0.00769%.
